Assay outcomes as filed in PubChem.
This is a sample that favours compounds with a hit; in the whole collection about 12% have one here.
G9a block – inhibitors of human histone lysine methyltransferase G9a; G9a H3K9 monomethylation, AlphaScreen, 2 h; Potency, µM (series often up to 102 µM), without a hit: at the highest dose activity, negative = inhibition, actives largely listed as inhibitors; 350,000 compounds, 8.8% hits; AID 504332; note: % is set by controls: 0 for no effect and ±100 for the full control effect; nearly all actives have a fitted effect of over 75% in size
Target sequence (Q96KQ7 913-1193 limits assumed): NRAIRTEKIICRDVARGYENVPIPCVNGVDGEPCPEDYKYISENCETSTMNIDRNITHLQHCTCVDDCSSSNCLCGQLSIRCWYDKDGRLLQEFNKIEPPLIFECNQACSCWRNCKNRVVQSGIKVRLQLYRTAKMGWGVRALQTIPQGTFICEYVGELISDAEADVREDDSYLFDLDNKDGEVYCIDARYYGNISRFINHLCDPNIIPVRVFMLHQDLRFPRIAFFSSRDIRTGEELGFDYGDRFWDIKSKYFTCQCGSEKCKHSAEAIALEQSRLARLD
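Enzyme 20 nM + cpd, 15 min RT; add b-H3K9 pep 500 nM / SAM 20 uM; 2 h RT; anti-H3K9me1 Ab 0.5 ug/mL + SA donor / anti-rabbit acceptor beads 20 ug/mL each, 10 min; AlphaScreen read.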
BAZ2B block – BAZ2B (human) inhibition | 360,000 compounds, 4.4% hits | AID 504333 | Potency, µM (highest dose often 114 µM), for inactives: top-dose activity change, negative = inhibition, hits mostly inhibitors | AlphaScreen BAZ2B-H3K14Ac peptide displacement; note: % is set by controls: 0 for no effect and ±100 for the full control effect; nearly all actives have a fitted effect of over 60% in size
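In this displacement format the biotinylated H3(5-23) peptide acetylated at Lys14 serves as ligand at 50 nM, with BAZ2B at 50 nM in PBS pH 7.4 containing 0.01% Tween-20. Donor and acceptor beads are 10 ug/mL final.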
Sfp inh – blocks B. subtilis Sfp PPTase activity; Potency, µM, inactives show largest response in the series, negative = inhibition, actives largely listed as inhibitors; 310,000 compounds, 3.5% hits; Q9F4F7; Biochemical Sfp PPTase activity, qHTS;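 note: the enzyme is Sfp with the accession as filed and its product quenches rhodamine fluorescence; 0% = enzyme reaction without inhibitor and -100% = no enzyme wells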
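With Hepes-Na pH 7.6 buffer containing 10 mM MgCl2, Sfp (15 nM) modified BHQ-2-YbbR (12.5 uM) using rhodamine-CoA (5 uM). Two reads 30 minutes apart at 525/598 nm yielded each well's rate.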
JMJD2A Tudor inh – inhibitors of human JMJD2A Tudor domain; Potency, µM (doses to about 114 µM), for the others: top-dose activity change, negative = inhibition, usual class: inhibitors; AID 504339; O75164; 390,000 compounds, 4.4% hits; AlphaScreen JMJD2A-Tudor / H3K4me3 peptide binding; note: % is set by controls: 0 for no effect and ±100 for the full control effect; nearly all actives have a fitted effect of over 50% in size
HP1b chromo inh – inhibitors of HP1-beta chromodomain binding to methylated histone tails; AlphaScreen HP1-beta / biotin-H3K9me3 peptide binding; Potency, µM (series often up to 114 µM), without a hit: at the highest dose activity change, negative = inhibition, hits mostly inhibitors; 390,000 compounds, 0.56% hits; AID 540317; note: nearly all actives have a fitted effect of over 70% in size
Target sequence (P83916 whole entry, looked up): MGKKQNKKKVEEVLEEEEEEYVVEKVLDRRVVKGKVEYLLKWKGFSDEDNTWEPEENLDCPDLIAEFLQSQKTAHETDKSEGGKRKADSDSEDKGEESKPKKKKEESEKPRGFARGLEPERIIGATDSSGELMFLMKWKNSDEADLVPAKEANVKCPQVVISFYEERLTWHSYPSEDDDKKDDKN
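AlphaScreen: HP1-beta (50 nM) preformed 30 min with biotin-H3(1-18)K9me3 peptide (50 nM) in PBS pH 7.4, 0.01% Tween-20. Compound added for 30 min at RT, then streptavidin donor/nickel chelate acceptor beads (10 ug/mL) for 30 min.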
* = called active by the depositor; ? = inconclusive; nt = not tested or not shown; [ ] = another dose, or the depositor's remark. Calls come from the whole dose curve; as a rule, active = well fitted curve in the direction sought with a large enough effect; inconclusive = small, poorly fitted or top-dose-only effect, or another doubt; inactive = no such curve, though single readings can be large; an effect the other way counts as inactive or inconclusive. Potency is the fitted concentration of half-maximal effect.

SMILES	G9a block	BAZ2B block	Sfp inh	JMJD2A Tudor inh	HP1b chromo inh
N#Cc1nc(COc2cccc(Cl)c2)oc1N1CCN(c2ccccc2)CC1	?	?	4.2%	?	-28.6%
N=c1c(S(=O)(=O)c2ccccc2)cc2c(=O)n3ccccc3nc2n1CCCN1CCOCC1	79.4µM*	3.6%	-26.0%	-23.6%	5.2%
CCN1C(=O)/C(=C/C=C2\N(CC)c3cc(S(=O)(=O)N(C)C)ccc3N2c2ccccc2)SC1=S	?	8.91µM*	?	-30.9%[11.4 µM]	-16.7%
COc1ccc(CCNc2ccc(C)cc2)cc1	?	?	-4.3%	39.8µM*	?
Cc1cccc(N2CCN(Cc3ccoc3)CC2)c1C	10µM*	50.1µM*	-10.4%	11.2µM*	?
COc1cc2nccc(Oc3ccc(NC(=O)Nc4ccc(F)cc4F)c(F)c3)c2cc1OC	nt	nt	-6.1%	nt	nt
O=C(c1ccc(S(=O)(=O)NCC2CCCO2)cc1)N1CCc2ccccc21 (configuration not stated)	-8.4%[59 µM]	4.1%	8.1%	-14.9%	5.0%
O=C1/C(=C\c2ccc(O)c(O)c2)C(c2ccccc2)=NN1c1ccccc1	3.98µM*	8.91µM*	50.1µM*	14.1µM*	?
Cc1nc2cccnc2n1C1CCN(C(=O)Nc2ccccc2C(F)(F)F)CC1	9.7%[12.7 µM]	-6.8%	nt	6.6%	30.0%
Cc1ccc(Cn2c(C(C)Nc3nc(-c4ccc(C)cc4)cs3)nc3cc(Cl)c(Cl)cc32)cc1 (configuration not stated)	28.2µM*	39.8µM*	-13.7%	?	44.7µM*
COc1ccc(C2/C=C\CN(C(=O)c3ccccc3)CC(=O)N2Cc2cccc(F)c2)cc1 (configuration not stated)	nt	nt	nt	-18.5%	14.1%
O=C(O)c1cc(Cl)ccc1-c1ccc(/C=C/c2cc(C(F)(F)F)[nH]c(=O)n2)o1	?	-25.0%	-21.4%	-12.0%	-2.6%
CC(C)Oc1ccccc1OCCN(C)C	12.6µM*	44.7µM*	-54.4%	31.6µM*	?
Cc1csc(NC(=O)c2ccccc2)n1	15.0%[0.501 µM]	-2.9%	1.3%	-16.2%	8.0%
C=C(C[C@]1(C(=O)OC)CC2(CC=C(C)C)C(=O)C(C(=O)CC(C)C)=C(O)C(CC=C(C)C)(C1)C2=O)C(=O)OC (some centres not stated)	nt	nt	-11.3%	nt	nt
COc1ccc(OC)c([C@@H]2Nc3ccc(C(=O)O)cc3[C@@H]3C=CC[C@@H]32)c1	?	-25.4%	nt	?	0.0%
COc1ccc(C#CC2C=CC(OC(C)=O)C(COC(C)=O)O2)cc1 (configuration not stated)	nt	nt	15.4%	nt	nt
CCOc1ccc(CN2CCN(S(=O)(=O)c3ccc(NC(C)=O)cc3)CC2)cc1OC	6.31µM*	50.1µM*	-21.1%	22.4µM*	?
COc1ccc(-c2nc(CSCC(=O)NCc3ccccc3Cl)c(C)o2)cc1OC	?	-31.3%	nt	?	5.5%
O=C(CSc1ccc([N+](=O)[O-])cn1)Nc1ccc2c(c1)OCO2	44.7µM*	?	5.9%	-22.6%	-11.1%
CCCCNC(=O)CSc1nc(-c2ccc(OC)cc2)cc(C(F)(F)F)n1	-20.5%[59 µM]	3.0%[57.1 µM]	nt	-5.5%	25.3%
COc1cc(OC)nc(Oc2ccccc2/C=N/O)n1	nt	nt	nt	44.7µM*	11.8%
COc1ncnc2c1NC1=C(S2)C(=NCCC(=O)O)CC(C)(C)C1	17.8µM*	?	14.1µM*	-31.6%	48.1%
C=C1C=C(Br)C2(OCCCO2)[C@H]2OC12 (some centres not stated)	nt	nt	6.1%	nt	nt
CCOC(=O)c1nc(N/N=C/c2ccccc2)sc1Br	44.7µM*	-30.3%	-9.2%	-19.2%	8.8%
SMILES	G9a block	BAZ2B block	Sfp inh	JMJD2A Tudor inh	HP1b chromo inh
C=CCn1c(C(c2ccccc2)c2ccccc2)n[nH]c1=S	10µM*	-30.5%	-19.3%	-17.7%[57.1 µM]	23.1%
CN1C(=O)c2ccccc2Sc2ccc(C(=O)O)cc21	12.8%	7.8%	15.0%	2.4%	21.3%
COc1ccccc1-c1nc(C#N)c(N2CCN(Cc3ccccc3)CC2)o1	?	28.2µM*	?	?	14.1µM*
O=C(Cn1c(-c2ccccn2)nc2ccccc21)N/N=C/c1ccccn1	-31.9%	nt	?	-13.7%	31.3%
O=C(CNCC1CCCO1)Nc1ccccc1-n1cccc1 (configuration not stated)	8.91µM*	50.1µM*	-24.8%	5.01µM*	4.4%
Cc1ccc(C2C(C#N)=C(N)SC(N)=C2C#N)cc1	44.7µM*	-7.0%	-22.5%	?	8.4%
O=C(c1ccc(-c2cccc(Cl)c2Cl)o1)N1CCOCC1	39.8µM*	-29.4%	79.4µM*	-12.4%	11.4%
COc1ccc2c(c1)O[C@@H]1c3ccc(OC)cc3OCC21 (some centres not stated)	-37.4%[2.33 µM]	nt	7.7%	nt	nt
COc1ccc(-n2c(Cc3cccn3C)nnc2SCC(=O)N2CCC(C)CC2)cc1	?	-34.7%	?	-26.4%	18.3%
O=C(O)c1cccc(NC(CNS(=O)(=O)c2ccc(Cl)cc2)c2ccccc2)c1 (configuration not stated)	?	79.4µM*	6.0%	-22.8%	6.3%
CCOc1ccc(C(c2c(O)nc(SC)[nH]c2=O)c2c(O)nc(SC)[nH]c2=O)cc1	nt	nt	nt	-20.8%	32.2%
COc1ccccc1C(C)Nc1ccc(S(=O)(=O)N2CCN(C)CC2)cc1[N+](=O)[O-] (configuration not stated)	?	39.8µM*	nt	35.5µM*	?
COC(=O)C(C)Sc1ccc2nnc(-c3ccccc3)n2n1 (configuration not stated)	?	nt	9.7%	-8.8%	25.4%
CC1=NC(=O)C(N=Nc2ccccc2)N1c1ccccc1 (configuration not stated)	8.91µM*	8.91µM*	-1.1%	11.2µM*	-31.6%
COc1ccc(Nc2nc(OC)nc(N3CCN(c4ccc(OC)cc4)CC3)n2)cc1	?	-16.6%	6.8%	-27.9%	26.8%
COCC(C)Nc1ccc(S(=O)(=O)N2CCCC2)cc1[N+](=O)[O-] (configuration not stated)	21.4%[59 µM]	-17.3%	-0.5%	-17.2%	-8.6%
COc1cccc2c1C1COC3C4CC(C(=O)O)C(C(C2)N13)N4C (configuration not stated)	nt	nt	nt	12.6µM*	22.1%
COc1ccccc1NS(=O)(=O)c1ccc(C)c(NC(=O)NCCCl)c1	nt	-14.1%	89.1µM*	-12.1%	4.9%
CCOC(=O)N1CCC(N2CCN(S(=O)(=O)c3ccc4ccccc4c3)CC2)CC1	8.91µM*	?	?	0.891µM*	?
COC(=O)c1ccc(CSc2nc3c(cnn3-c3ccc(C)c(C)c3)c(=O)[nH]2)o1	-6.1%[59 µM]	-1.0%	9.0%	50.1µM*	-1.7%
CC(C)(C)C1CCc2c(sc(NC(=O)c3cc(-c4ccc(F)cc4)on3)c2C#N)C1 (configuration not stated)	?	1.3%	nt	-5.1%	8.8%
